Structures are written as SMILES. Potency and affinity values are given separately. The source made the active and inactive calls.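 The calls were made as follows: active = dose curve could be fitted and remaining uptake under 40% of control at 33.3 µM; inactive = the rest.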

The target in the assay is High affinity choline transporter 1 (Homo sapiens) (UniProt Q9GZV3). The assay can be described thus: CHT inhibitors reducing choline uptake, dose response, orthogonal assay for CHT inhibitor project, cell-based, 3H-choline uptake, radioactive, HEK293 CHT LV-AA (AID 651756).
Sequence of High affinity choline transporter 1 (Homo sapiens) (Q9GZV3 whole entry, looked up): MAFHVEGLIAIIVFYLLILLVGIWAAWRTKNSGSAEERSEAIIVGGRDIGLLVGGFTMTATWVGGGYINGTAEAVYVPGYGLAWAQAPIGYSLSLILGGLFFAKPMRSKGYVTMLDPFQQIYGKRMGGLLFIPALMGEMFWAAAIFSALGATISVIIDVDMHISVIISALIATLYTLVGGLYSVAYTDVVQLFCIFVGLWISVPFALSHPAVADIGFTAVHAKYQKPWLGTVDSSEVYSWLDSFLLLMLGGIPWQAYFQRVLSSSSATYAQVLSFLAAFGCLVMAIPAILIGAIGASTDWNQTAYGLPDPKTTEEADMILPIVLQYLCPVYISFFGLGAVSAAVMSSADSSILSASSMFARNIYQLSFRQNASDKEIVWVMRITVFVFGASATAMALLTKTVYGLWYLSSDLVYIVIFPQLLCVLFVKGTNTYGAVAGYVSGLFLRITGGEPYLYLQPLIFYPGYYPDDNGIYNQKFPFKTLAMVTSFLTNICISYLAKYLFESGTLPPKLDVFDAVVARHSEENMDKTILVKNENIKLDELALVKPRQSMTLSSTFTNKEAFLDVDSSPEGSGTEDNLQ

Regarding `O=C1c2ccc(Cl)cc2C(=O)N1c1ccc(S(=O)(=O)Nc2ccccn2)cc1`, the outcome was inactive.

For `O=C(Nc1ccc(S(=O)(=O)Nc2ccccn2)cc1)c1cccc(-c2ccccc2)c1`, the outcome was inactive.

With `CC1(c2ccccc2)CC(=O)N(c2ccc(S(=O)(=O)Nc3ccccn3)cc2)C1=O` (configuration not stated), the outcome was inactive.

For the compound `O=C(Nc1ccc(S(=O)(=O)Nc2ccccn2)cc1)c1cccc2ccccc12`, the result was inactive.

Consider `O=C(Nc1ccc(S(=O)(=O)Nc2ccccn2)cc1)c1ccc2c(c1)CCCC2`, for which the result was inactive.

For the compound `O=C1C(c2ccccc2)C(c2ccccc2)C(=O)N1c1ccc(S(=O)(=O)Nc2ccccn2)cc1` (configuration not stated), the outcome was inactive.

In the case of `O=C(Nc1ccc(S(=O)(=O)Nc2ccccn2)cc1)c1ccccc1-c1ccccc1`, the outcome was inactive.

Turning to `Cc1cc(C)c(C(=O)Nc2ccc(S(=O)(=O)Nc3ccccc3)cc2)c(C)c1`, the outcome was inactive.

In the case of `Cc1ccccc1C(=O)Nc1ccc(S(=O)(=O)Nc2ccccn2)cc1`, the outcome was inactive.

Turning to `O=C(Nc1ccc(S(=O)(=O)Nc2ccccn2)cc1)c1ccc(C(F)(F)F)cc1`, the result was inactive.

With `O=C1c2ccccc2C(=O)N1c1ccc(S(=O)(=O)Nc2ccccn2)cc1`, the result was inactive.

For `Cc1cc(F)ccc1C(=O)Nc1ccc(S(=O)(=O)Nc2ccccn2)cc1`, the result was inactive.

Source of the values: PubChem BioAssay AID651756 (Johns Hopkins Ion Channel Center, 2012).
